According to the supplement of paper PMC11732987, “Enantioselective OTUD7B fragment discovery through chemoproteomics screening and high-throughput optimisation” (Communications Chemistry, 2025):
A number with no mark means an inactive call.

Columns and labels:
Experiment in all cases: log2 ratio of Biotin-Ahx-Ub-VS probe labelling (fragment/DMSO); higher = less target engagement (more negative = stronger competition), active = hit call of the paper (q ≤ 0.05, log2 ratio ≤ -1)
Details in all cases: compound concentration: 200 uM; treatment time: 3 h
[1] = biological target: T1, ALG13 (UniProt Q9NP73)
T1 sequence (whole entry): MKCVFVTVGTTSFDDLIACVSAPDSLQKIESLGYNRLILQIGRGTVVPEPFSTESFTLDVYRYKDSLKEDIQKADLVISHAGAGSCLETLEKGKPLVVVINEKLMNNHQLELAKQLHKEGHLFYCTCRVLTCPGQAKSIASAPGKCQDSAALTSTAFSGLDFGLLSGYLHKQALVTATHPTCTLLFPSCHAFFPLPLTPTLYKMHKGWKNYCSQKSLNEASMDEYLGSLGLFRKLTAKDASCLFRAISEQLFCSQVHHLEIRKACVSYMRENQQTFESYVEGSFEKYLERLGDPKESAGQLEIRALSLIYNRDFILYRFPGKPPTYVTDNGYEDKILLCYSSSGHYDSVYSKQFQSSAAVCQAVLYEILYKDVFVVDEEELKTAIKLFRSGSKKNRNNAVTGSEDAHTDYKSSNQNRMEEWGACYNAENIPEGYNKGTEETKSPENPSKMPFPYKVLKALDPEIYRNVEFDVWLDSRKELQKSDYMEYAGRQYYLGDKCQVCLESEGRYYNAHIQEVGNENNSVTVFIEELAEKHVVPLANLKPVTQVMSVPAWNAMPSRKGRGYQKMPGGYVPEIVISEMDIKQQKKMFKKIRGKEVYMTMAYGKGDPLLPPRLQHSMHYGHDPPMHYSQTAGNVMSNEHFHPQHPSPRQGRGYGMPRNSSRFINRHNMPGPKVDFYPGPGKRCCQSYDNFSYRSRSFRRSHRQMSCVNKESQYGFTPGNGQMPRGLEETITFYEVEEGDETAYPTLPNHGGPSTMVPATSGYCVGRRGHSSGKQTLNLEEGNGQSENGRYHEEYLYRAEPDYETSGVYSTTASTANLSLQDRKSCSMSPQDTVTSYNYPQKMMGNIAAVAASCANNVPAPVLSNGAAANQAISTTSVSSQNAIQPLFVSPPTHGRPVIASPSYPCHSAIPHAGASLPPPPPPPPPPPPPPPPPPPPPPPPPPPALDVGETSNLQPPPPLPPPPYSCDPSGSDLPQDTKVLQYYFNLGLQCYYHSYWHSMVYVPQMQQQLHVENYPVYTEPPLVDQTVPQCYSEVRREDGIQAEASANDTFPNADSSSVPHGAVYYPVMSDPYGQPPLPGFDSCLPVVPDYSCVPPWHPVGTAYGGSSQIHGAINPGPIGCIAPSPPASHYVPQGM
How it was run: (§1)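 Average log2 ratios of fragment over vehicle were obtained by unpaired t-test from global-median-normalised Spectronaut label-free quantities. Proteins with ≥2 unique peptides were included. HEK293T lysate (495 µg per sample) was treated in triplicate with fragment at 200 µM or vehicle for 3 h, then with Biotin-Ahx-Ub-VS at 0.5 µM final for 1 h, and labelled DUBs were NeutrAvidin-enriched and run by diaPASEF LC-MS/MS.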

[2] = biological target: ATXN3 (UniProt P54252)
How it was run: as §1

[3] = biological target: T2, BAP1 (UniProt Q92560)
T2 sequence (whole entry): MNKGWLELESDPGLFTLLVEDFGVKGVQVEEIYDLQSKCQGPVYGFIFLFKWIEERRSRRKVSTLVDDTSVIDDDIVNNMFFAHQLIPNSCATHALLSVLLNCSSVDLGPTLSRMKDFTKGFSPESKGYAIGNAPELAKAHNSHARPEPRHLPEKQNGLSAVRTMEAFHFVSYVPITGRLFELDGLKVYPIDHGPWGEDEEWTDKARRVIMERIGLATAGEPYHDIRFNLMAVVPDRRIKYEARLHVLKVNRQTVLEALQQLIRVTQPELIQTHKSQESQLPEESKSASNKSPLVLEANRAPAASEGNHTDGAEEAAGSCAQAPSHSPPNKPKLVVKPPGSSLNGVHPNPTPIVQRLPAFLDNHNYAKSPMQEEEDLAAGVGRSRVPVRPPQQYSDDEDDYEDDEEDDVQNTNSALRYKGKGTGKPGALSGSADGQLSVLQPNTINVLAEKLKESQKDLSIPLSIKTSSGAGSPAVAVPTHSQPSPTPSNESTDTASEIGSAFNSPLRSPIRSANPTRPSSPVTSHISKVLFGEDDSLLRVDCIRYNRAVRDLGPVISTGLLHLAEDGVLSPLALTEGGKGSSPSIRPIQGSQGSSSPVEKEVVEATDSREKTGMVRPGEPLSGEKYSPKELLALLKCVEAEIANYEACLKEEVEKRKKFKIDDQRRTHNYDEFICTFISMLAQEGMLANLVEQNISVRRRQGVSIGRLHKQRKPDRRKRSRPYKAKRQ
How it was run: as §1

[4] = biological target: EIF3F (UniProt O00303)
How it was run: as §1

[5] = biological target: EIF3H (UniProt O15372)
How it was run: as §1

[6] = biological target: T3, FAM105A (UniProt Q9NUU6)
T3 sequence (whole entry): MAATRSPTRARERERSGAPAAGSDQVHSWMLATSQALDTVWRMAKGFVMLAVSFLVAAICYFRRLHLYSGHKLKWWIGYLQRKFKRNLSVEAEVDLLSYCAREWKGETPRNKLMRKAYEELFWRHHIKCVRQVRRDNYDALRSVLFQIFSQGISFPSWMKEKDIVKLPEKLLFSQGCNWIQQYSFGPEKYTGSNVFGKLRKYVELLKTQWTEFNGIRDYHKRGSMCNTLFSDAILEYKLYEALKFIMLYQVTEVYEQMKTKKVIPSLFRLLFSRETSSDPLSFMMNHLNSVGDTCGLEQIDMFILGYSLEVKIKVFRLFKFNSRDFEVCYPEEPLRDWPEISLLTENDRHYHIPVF
How it was run: as §1

[7] = biological target: OTUB1 (UniProt Q96FW1)
How it was run: as §1

[8] = biological target: T4, OTUD4 (UniProt Q01804)
T4 sequence (whole entry): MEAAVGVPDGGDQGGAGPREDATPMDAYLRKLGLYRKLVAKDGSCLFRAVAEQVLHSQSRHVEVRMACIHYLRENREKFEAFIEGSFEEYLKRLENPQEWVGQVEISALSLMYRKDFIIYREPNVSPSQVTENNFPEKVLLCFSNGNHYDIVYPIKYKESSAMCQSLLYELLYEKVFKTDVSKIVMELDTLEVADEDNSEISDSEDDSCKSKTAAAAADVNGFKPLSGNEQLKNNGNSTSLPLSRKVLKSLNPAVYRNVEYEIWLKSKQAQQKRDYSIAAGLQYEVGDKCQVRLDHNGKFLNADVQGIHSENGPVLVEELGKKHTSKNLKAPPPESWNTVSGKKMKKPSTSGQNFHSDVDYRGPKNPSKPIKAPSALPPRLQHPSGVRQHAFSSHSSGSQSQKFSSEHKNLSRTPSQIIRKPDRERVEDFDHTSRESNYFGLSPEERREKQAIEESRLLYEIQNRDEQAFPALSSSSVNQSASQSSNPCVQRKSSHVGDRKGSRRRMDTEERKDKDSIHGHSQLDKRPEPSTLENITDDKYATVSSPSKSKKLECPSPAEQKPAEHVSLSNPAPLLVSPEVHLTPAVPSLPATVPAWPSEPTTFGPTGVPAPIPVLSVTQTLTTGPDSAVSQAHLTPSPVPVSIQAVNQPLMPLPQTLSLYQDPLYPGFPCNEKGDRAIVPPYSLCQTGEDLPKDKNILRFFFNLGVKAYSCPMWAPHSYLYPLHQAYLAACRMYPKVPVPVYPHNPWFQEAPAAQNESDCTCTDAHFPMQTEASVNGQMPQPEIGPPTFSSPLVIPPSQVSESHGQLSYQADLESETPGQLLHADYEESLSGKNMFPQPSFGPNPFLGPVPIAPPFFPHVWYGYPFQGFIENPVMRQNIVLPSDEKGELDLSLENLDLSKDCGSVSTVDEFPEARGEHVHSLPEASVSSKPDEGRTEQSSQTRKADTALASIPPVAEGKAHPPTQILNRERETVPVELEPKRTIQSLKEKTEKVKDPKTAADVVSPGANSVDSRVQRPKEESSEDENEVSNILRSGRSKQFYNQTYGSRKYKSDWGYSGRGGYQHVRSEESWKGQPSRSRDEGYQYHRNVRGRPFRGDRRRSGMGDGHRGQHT
How it was run: as §1

[9] = biological target: T5, OTUD5 (UniProt Q96G74)
T5 sequence (whole entry): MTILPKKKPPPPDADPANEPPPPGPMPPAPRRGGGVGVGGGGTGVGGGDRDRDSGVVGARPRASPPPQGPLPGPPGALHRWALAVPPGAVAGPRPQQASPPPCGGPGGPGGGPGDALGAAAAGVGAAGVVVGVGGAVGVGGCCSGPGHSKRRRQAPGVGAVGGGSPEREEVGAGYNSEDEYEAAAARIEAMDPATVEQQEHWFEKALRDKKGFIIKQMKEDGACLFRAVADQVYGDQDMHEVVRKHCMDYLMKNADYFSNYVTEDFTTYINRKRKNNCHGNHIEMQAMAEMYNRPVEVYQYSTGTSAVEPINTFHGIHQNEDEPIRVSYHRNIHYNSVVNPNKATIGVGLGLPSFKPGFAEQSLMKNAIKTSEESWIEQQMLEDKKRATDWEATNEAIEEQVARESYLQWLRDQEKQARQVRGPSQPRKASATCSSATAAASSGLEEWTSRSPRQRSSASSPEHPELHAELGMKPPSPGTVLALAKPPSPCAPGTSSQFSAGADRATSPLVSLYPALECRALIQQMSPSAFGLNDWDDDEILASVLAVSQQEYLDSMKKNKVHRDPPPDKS
How it was run: as §1

EIF3H, sequence (O15372 whole entry): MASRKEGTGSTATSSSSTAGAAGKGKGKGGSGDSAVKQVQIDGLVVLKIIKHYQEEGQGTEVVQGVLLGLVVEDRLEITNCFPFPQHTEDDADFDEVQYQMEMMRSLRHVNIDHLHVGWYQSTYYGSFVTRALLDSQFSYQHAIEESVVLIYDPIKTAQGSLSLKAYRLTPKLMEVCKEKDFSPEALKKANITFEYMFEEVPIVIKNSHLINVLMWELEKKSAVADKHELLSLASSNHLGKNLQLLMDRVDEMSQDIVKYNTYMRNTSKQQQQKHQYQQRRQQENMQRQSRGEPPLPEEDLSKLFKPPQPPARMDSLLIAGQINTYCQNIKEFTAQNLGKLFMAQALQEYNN
ATXN3, sequence (P54252 whole entry): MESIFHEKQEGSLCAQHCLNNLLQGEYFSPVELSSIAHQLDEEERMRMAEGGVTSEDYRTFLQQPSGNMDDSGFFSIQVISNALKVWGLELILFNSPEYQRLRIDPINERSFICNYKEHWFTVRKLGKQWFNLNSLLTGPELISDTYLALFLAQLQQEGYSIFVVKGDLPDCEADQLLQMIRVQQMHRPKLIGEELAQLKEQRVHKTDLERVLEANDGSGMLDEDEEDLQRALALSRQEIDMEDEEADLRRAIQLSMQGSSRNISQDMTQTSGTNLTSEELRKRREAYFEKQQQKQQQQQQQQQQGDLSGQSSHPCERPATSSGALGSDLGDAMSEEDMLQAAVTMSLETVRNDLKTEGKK
EIF3F, sequence (O00303 whole entry): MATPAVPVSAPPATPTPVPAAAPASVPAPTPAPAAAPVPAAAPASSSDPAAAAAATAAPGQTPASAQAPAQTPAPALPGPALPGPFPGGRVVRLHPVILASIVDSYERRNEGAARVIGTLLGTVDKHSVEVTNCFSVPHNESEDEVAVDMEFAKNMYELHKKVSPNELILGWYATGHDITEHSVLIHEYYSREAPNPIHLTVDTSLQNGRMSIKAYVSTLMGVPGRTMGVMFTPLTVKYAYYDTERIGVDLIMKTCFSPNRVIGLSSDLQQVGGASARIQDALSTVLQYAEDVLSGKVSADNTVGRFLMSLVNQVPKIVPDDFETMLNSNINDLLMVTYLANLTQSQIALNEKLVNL
OTUB1, sequence (Q96FW1 whole entry): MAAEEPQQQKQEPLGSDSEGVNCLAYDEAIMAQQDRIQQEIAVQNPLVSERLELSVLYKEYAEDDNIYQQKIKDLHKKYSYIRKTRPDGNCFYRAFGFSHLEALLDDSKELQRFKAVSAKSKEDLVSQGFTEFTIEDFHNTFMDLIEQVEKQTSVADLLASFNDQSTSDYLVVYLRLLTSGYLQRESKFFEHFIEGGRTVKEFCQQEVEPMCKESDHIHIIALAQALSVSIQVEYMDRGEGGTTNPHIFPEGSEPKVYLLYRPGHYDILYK

O=C(CCl)Nc1cccc2ncccc12
log2 ratio of Biotin-Ahx-Ub-VS probe labelling [1]: -0.13
log2 ratio of Biotin-Ahx-Ub-VS probe labelling [2]: 0.14
log2 ratio of Biotin-Ahx-Ub-VS probe labelling [3]: -3.71 (active)
log2 ratio of Biotin-Ahx-Ub-VS probe labelling [4]: 0.254
log2 ratio of Biotin-Ahx-Ub-VS probe labelling [5]: -0.273
log2 ratio of Biotin-Ahx-Ub-VS probe labelling [6]: -0.205
log2 ratio of Biotin-Ahx-Ub-VS probe labelling [7]: 0.156
log2 ratio of Biotin-Ahx-Ub-VS probe labelling [8]: -0.176
log2 ratio of Biotin-Ahx-Ub-VS probe labelling [9]: -0.516
